Measured values as given in PubChem BioAssay (EPA / NIEHS).
The source made the active and inactive calls. The calls were made as follows: active = hit-call score of the fitted dose curve at least 0.9, where 1 is the maximum; inactive = score below 0.9.

Tests used:
[1] = ATG_CRE_CIS: Attagene CIS-FACTORIAL HepG2 Assay for human cAMP Responsive Element (CRE) binding protein 3 (AID 2282926); conditions: HepG2 CRE cis-reporter, Attagene multiplexed mRNA; actives raise or lower the signal
Outline: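 Human liver HepG2, transient MRTU transfection, 24 h compound exposure. Total RNA → oligo(dT) RT → PCR → 6-FAM primer extension → HpaI cut → CE. Activity called both directions vs DMSO.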

[2] = molecular target: CCAAT/enhancer-binding protein beta (Homo sapiens) (UniProt P17676); assay: ATG_C_EBP_CIS: Attagene CIS-FACTORIAL HepG2 Assay for human CCAAT/Enhancer Binding Protein (C/EBP) beta (AID 2282927); conditions: HepG2 Attagene cis-factorial transcription factor reporter; actives raise or lower the signal
Chain of CCAAT/enhancer-binding protein beta (Homo sapiens) (P17676 whole entry, looked up): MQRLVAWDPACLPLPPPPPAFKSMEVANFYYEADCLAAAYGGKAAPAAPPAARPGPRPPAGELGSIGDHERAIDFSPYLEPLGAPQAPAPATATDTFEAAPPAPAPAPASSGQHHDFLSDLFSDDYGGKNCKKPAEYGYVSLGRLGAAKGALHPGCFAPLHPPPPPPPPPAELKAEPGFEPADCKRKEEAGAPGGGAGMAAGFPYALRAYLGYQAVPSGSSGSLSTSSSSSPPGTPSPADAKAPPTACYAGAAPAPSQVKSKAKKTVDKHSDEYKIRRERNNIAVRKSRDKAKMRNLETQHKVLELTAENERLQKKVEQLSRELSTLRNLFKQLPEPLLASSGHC
Outline: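 Changes in reporter mRNA, rather than exogenous chimeric receptor activity, reflect native C/EBP signalling in transfected HepG2 cells dosed for 24 h; transcripts are detected by RT-PCR and capillary electrophoresis.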

[3] = ATG_CMV_CIS: Attagene CIS-FACTORIAL HepG2 Assay for human CMV (Internal Marker) (AID 2282928); conditions: HepG2 CMV promoter reporter, transcription factor profiling; actives raise or lower the signal;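 also: endpoint acts as a background internal control marker rather than a target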
Outline: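 Cell system: HepG2, transiently transfected multiple reporter units under cis promoters. Exposure: 24 h. Detection: RT-PCR, FAM labeling, HpaI digestion, capillary electrophoresis. Analysis: bidirectional, DMSO baseline.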

[4] = ATG_DR4_LXR_CIS: Attagene CIS-FACTORIAL HepG2 Assay for human Liver X Receptor (LXR), DR4 submotif (AID 2282929); conditions: HepG2 Attagene DR4 cis-reporter, mRNA transcription; actives raise or lower the signal
Outline: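 Cells were transfected with multiple reporter transcription units, exposed to chemicals for 24 hours, then lysed for RNA. Reporter mRNA induction was measured by RT-PCR with capillary electrophoresis detection and fitted in both directions relative to DMSO.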

[5] = molecular target: Aryl hydrocarbon receptor (Homo sapiens) (UniProt P35869); assay: ATG_Ahr_CIS: Attagene CIS-FACTORIAL HepG2 Assay for human Aryl Hydrocarbon Receptor (Ahr) (AID 2282930); conditions: HepG2 AhR cis-factorial reporter transcription; actives raise or lower the signal
Chain of Aryl hydrocarbon receptor (Homo sapiens) (P35869 whole entry, looked up): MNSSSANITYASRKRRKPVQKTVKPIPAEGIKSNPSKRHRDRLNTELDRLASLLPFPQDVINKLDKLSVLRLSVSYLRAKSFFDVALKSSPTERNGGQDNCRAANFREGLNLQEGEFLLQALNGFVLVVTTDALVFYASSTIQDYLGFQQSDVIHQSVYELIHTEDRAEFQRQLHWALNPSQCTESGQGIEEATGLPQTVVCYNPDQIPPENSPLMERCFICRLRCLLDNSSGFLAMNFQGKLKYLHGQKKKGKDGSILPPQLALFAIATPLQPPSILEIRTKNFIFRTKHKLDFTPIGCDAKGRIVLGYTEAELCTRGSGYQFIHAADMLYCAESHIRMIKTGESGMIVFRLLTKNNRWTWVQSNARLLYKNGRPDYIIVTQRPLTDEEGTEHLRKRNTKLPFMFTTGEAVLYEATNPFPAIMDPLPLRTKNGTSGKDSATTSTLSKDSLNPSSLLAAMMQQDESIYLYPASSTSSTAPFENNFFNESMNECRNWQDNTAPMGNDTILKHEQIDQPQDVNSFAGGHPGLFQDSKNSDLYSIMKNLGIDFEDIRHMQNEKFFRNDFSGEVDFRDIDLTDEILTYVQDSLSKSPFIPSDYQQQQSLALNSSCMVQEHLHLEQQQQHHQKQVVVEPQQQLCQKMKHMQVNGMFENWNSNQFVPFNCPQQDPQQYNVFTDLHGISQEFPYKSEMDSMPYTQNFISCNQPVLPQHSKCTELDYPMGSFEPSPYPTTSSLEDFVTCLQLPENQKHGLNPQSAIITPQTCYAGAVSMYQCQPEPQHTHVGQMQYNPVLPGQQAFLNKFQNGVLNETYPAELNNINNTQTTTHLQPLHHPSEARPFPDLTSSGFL
Outline: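 HepG2, transient MRTU (cis) transfection, 24 h exposure. RNA → cDNA → PCR → 6-FAM primer extension → HpaI 2 h 37 C → CE. Fit: bidirectional, DMSO baseline.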

[6] = ATG_AP_1_CIS: Attagene CIS-FACTORIAL HepG2 Assay for human Activator Protein 1 (AP-1) (AID 2282931); conditions: HepG2 Attagene cis-factorial AP-1 reporter mRNA; actives raise or lower the signal
Outline: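 Endogenous transcription-factor activity in human HepG2 liver cells is read through a cis-promoter reporter transcript, sampled 24 h after dosing. Detection uses RT-PCR with capillary electrophoresis; values come from bidirectional fitting relative to DMSO.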

[7] = ATG_BRE_CIS: Attagene CIS-FACTORIAL HepG2 Assay for human Bone Morphogenetic Protein (BMP) Response Element (BRE) (AID 2282933); conditions: HepG2 BMP response element reporter, Attagene transcription factor profiling; actives raise or lower the signal
Outline: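 Endogenous transcription factor activity at a BMP response element was monitored in transfected HepG2 cells 24 h after dosing. Fluorescent RT-PCR products were resolved by capillary electrophoresis, and activity was fitted in both directions versus DMSO.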

[8] = molecular target: Retinoic acid receptor alpha (Homo sapiens) (UniProt P10276); assay: ATG_DR5_RAR_CIS: Attagene CIS-FACTORIAL HepG2 Assay for human Retinoic Acid Receptor Alpha (RARE), DR5 submotif (AID 2282934); conditions: HepG2 Attagene cis-factorial RARE DR5 reporter, mRNA; actives raise or lower the signal;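 as to AC50: reporter responds to endogenous RAR alpha beta and gamma in HepG2 not RARA alone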
Chain of Retinoic acid receptor alpha (Homo sapiens) (P10276 whole entry, looked up): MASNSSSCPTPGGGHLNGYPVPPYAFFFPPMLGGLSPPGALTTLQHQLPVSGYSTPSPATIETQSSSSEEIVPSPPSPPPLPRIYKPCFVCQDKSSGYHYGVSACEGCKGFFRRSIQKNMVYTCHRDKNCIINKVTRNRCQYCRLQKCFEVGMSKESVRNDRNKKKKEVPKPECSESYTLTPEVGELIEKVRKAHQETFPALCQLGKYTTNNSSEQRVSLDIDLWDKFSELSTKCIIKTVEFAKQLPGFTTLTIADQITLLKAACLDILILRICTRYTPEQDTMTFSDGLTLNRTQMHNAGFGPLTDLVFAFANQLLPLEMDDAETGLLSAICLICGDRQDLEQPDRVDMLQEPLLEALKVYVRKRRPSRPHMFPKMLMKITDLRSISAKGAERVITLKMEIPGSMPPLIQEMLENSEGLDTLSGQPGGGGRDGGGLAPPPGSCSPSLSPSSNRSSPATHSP
Outline: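 HepG2, transient cis-reporter transfection, 24 h exposure. mRNA readout: RT-PCR, FAM label, HpaI cut, capillary electrophoresis. DMSO baseline, gain/loss fitting.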

[9] = molecular target: Transcription factor E2F1 (Homo sapiens) (UniProt Q01094); assay: ATG_E2F_CIS: Attagene CIS-FACTORIAL HepG2 Assay for human E2F Transcription Factor 1 (AID 2282935); conditions: HepG2 Attagene cis-reporter, E2F reporter RNA transcripts; actives raise or lower the signal
Chain of Transcription factor E2F1 (Homo sapiens) (Q01094 whole entry, looked up): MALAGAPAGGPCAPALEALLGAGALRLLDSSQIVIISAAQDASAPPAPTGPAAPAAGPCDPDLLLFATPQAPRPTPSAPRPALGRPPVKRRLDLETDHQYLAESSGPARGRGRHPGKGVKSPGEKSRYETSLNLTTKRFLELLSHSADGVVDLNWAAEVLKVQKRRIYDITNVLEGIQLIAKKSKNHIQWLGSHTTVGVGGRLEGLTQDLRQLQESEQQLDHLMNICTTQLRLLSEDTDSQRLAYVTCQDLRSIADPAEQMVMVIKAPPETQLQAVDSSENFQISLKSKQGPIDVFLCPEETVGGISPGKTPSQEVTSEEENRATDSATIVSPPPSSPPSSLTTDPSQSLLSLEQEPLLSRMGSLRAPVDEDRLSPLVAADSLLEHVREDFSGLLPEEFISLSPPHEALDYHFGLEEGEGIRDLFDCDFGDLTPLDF
Outline: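 Cis-element reporter mRNA induction in transiently transfected HepG2, 24 h exposure. Activity fitted in both directions relative to DMSO negative control.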

[10] = ATG_E_Box_CIS: Attagene CIS-FACTORIAL HepG2 Assay for human Enhancer Box (E-box) (AID 2282936); conditions: HepG2 E-box cis-reporter transcription, actives raise or lower the signal
Outline: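 Cells: HepG2 (human liver), transient MRTU transfection. Exposure 24 h. RNA → oligo(dT) RT → PCR → 6-FAM label → HpaI → CE. Activity fitted both directions relative to DMSO.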

[11] = ATG_M_61_CIS: Attagene CIS-FACTORIAL HepG2 Assay for M61 Transcription Factor (Internal Marker) (AID 2282937); conditions: HepG2 Attagene CIS-FACTORIAL M61 internal marker reporter; actives raise or lower the signal
Outline: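 Cells were transfected with reporter units under cis-regulatory promoters, treated with chemicals for 24 h, then lysed for RNA. Reporter transcripts were quantified by RT-PCR and capillary electrophoresis, and activity was fitted bidirectionally against DMSO.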

[12] = ATG_EGR_CIS: Attagene CIS-FACTORIAL HepG2 Assay for human Early Growth Response 1 (EGR1) (AID 2282938); conditions: HepG2 Attagene CIS-FACTORIAL EGR reporter mRNA; actives raise or lower the signal
Outline: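 Endogenous TF activity in HepG2 liver cells was gauged through cis-promoter reporter constructs transiently transfected. After 24 h dosing, reporter mRNA was quantified by RT-PCR and capillary electrophoresis, and curves fitted in both directions versus DMSO.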

[13] = ATG_M_19_CIS: Attagene CIS-FACTORIAL HepG2 Assay for M19 Transcription Factor (Internal Marker) (AID 2282939); conditions: HepG2 Attagene CIS-FACTORIAL M19 internal marker reporter; actives raise or lower the signal
Outline: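 Background-control endpoint from a multiplexed HepG2 reporter panel. Cells carrying cis-regulated reporter constructs are treated 24 h, then reporter transcripts are amplified, fluorescently labelled and sized by capillary electrophoresis. DMSO defines baseline.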

[14] = ATG_ERE_CIS: Attagene CIS-FACTORIAL HepG2 Assay for Estrogen Response Element (ERE) (AID 2282940); conditions: HepG2 ERE cis-reporter, Attagene RNA transcript; actives raise or lower the signal
Outline: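 Cells used were human hepatoma HepG2, transfected with multiple reporter transcription units under cis-regulatory promoters. Reporter mRNA, read 24 h post-dosing via fluorescent RT-PCR products on capillary electrophoresis, was fitted bidirectionally relative to DMSO.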

[15] = ATG_Ets_CIS: Attagene CIS-FACTORIAL HepG2 Assay for human Erythroblast Transformation Specific (ETS) (AID 2282941); conditions: HepG2 ETS cis-reporter transcription, actives raise or lower the signal
Outline: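 After transient cis-reporter transfection, HepG2 cells receive test chemical for 24 h. Reporter mRNA levels, measured by RT-PCR and capillary electrophoresis fluorescence, are analysed bidirectionally relative to the DMSO baseline.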

[16] = molecular target: Hepatocyte nuclear factor 3-beta (Homo sapiens) (UniProt Q9Y261); assay: ATG_FoxA2_CIS: Attagene CIS-FACTORIAL HepG2 Assay for human Forkhead box A2 (FOXA2) (AID 2282942); conditions: HepG2 cis-reporter transcription factor activity, 24 h; actives raise or lower the signal
Chain of Hepatocyte nuclear factor 3-beta (Homo sapiens) (Q9Y261 whole entry, looked up): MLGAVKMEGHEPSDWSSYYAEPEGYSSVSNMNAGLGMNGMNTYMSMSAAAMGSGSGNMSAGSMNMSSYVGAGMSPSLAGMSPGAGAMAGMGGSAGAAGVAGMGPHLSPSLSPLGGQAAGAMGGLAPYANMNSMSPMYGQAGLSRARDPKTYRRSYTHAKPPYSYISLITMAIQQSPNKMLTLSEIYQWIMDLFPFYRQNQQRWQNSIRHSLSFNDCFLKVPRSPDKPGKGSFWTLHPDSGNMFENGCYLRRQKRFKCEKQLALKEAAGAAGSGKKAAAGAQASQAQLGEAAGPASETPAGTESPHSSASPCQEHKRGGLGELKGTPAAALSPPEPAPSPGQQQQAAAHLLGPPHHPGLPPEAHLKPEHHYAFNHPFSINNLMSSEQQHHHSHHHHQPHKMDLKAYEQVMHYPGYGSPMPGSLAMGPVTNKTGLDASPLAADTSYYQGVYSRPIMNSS
Outline: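 Endogenous transcription factor activity was read in HepG2 cells carrying transiently transfected cis-promoter reporter units. After 24 h dosing, reporter mRNA was quantified by RT-PCR and capillary electrophoresis, and values fitted bidirectionally versus DMSO.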

[17] = ATG_FoxO_CIS: Attagene CIS-FACTORIAL HepG2 Assay for human Forkhead box O (FoxO) (AID 2282943); conditions: HepG2 Attagene cis-reporter, FoxO element, mRNA; actives raise or lower the signal
Outline: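 Human hepatoma HepG2 cells carry transiently introduced reporter transcription units controlled by cis promoter elements. Chemical treatment lasted 24 h, and mRNA signal was compared with DMSO.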

[18] = ATG_GATA_CIS: Attagene CIS-FACTORIAL HepG2 Assay for human GATA Binding Protein (AID 2282944); conditions: HepG2 GATA cis-element reporter, Attagene multiplex mRNA; actives raise or lower the signal
Outline: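 Endogenous transcription factor activity was captured through cis-promoter-driven reporters in transfected HepG2 cells. After 24 h exposure, reporter transcripts were quantified by RT-PCR with fluorescent capillary electrophoresis, and responses fitted both directions against DMSO.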

[19] = ATG_AP_2_CIS: Attagene CIS-FACTORIAL HepG2 Assay for human Activator Protein 2 (AP-2) (AID 2282932); conditions: HepG2 AP-2 cis-reporter, Attagene transcription factor profiling; actives raise or lower the signal
Outline: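 HepG2, transient MRTU transfection, cis-regulated reporters; 24 h compound exposure; RNA isolated, RT-PCR, 6-FAM labelling, HpaI digest, CE fluorescence. DMSO = negative control/baseline, bidirectional fit.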

Measured: AC50

C[Si](C)(C)N[Si](C)(C)C
not listed: [19]
inactive: all other assays above

Cc1cc(C)n(CO)n1
not listed: [1]
inactive: all other assays above

CCCCc1ccc(Cl)cc1
not listed: [13]
inactive: all other assays above

NNS(=O)(=O)c1ccc(Oc2ccc(S(=O)(=O)NN)cc2)cc1
active: [5] 62.3 µM
not listed: [3] | [12] | [13]
inactive: all other assays above

Cc1ccc([N+](=O)[O-])cc1N
active: [5] 1.51 µM
inactive: all other assays above

C=CC(=O)O[C@H]1C[C@@H]2CC[C@@]1(C)C2(C)C
active: [6] 75.3 µM | [19] 100 µM | [8] 177 µM | [10] 25.3 µM | [12] 100 µM | [13] 157 µM | [14] 24.9 µM
not listed: [1]
inactive: all other assays above

OCCCc1ccccc1
not listed: [3]
inactive: all other assays above

CCCCCCCCCC(C)=O
not listed: [1]
inactive: all other assays above

COC(=O)c1ccc(C(=O)OC)c(C(=O)OC)c1
not listed: [1] | [11]
inactive: all other assays above

CCCCCC1=CCCC1=O
not listed: [19]
inactive: all other assays above

N#CC1(N)CCCCC1
not listed: [13]
inactive: all other assays above

CC(=O)c1ccc(S(=O)(=O)NC(=O)NC2CCCCC2)cc1
active: [5] 100 µM
not listed: [3] | [4]
inactive: all other assays above

CC(C)CCOCc1ccccc1
not listed: [18] | [19]
inactive: all other assays above

O=C(O)CC(C(=O)O)S(=O)(=O)O (stereo unspecified)
not listed: [4] | [12]
inactive: all other assays above

CC(C)C(=O)OCCc1ccccc1
not listed: [4]
inactive: all other assays above

CCCCOC(=O)CCC(C)=O
not listed: [1] | [3] | [15]
inactive: all other assays above

O=C(OCc1ccccc1)c1ccc(O)cc1
active: [7] 123 µM | [10] 171 µM | [12] 93.4 µM | [14] 8.77 µM
not listed: [4]
inactive: all other assays above

Cc1c(C(=O)c2c[nH]n(C)c2=O)ccc(S(C)(=O)=O)c1C1=NOCC1
not listed: [4] | [19]
inactive: all other assays above

CC1=C(O)C(=O)C(C)O1 (stereo unspecified)
not listed: [19]
inactive: all other assays above

CCC(C)(O)CCCC(C)C (stereo unspecified)
not listed: [13] | [14]
inactive: all other assays above
